Measured values as given in PubChem BioAssay AID2013 (Sanford-Burnham Center for Chemical Genomics, 2009).
The campaign covered roughly 290,000 compounds. About 370 (0.13%) were called active.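 Rule for the calls: active = spots per cell inhibited over 60%, with over 100 cells counted and total cytoplasm intensity under 500,000; inconclusive = wells with under 100 cells, flagged as likely toxic; inactive = the rest.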 This excerpt belongs to a sample that is enriched for actives. Results with a measured potency or affinity are listed apart.

Molecular target: G-protein coupled receptor 55 (Homo sapiens) (UniProt Q9Y2T6)
Experiment: inhibition of LPI-stimulated GPR55 beta-arrestin translocation – imaging, U2OS, beta-arrestin-GFP, LPI agonist, primary screen (AID 2013);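 note: U2OS cells stably carrying GPR55 and arrestin-GFP stimulated by 5 µM LPI near EC80; imaged beta-arrestin-GFP aggregate spots per cell after agonist stimulation; plate controls were LPI-stimulated DMSO wells for no effect and DMSO wells without LPI for full effect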
Conditions: LPI antagonism, at 10 µM, active compounds read high

Sequence of G-protein coupled receptor 55 (Homo sapiens) (Q9Y2T6 whole entry, looked up): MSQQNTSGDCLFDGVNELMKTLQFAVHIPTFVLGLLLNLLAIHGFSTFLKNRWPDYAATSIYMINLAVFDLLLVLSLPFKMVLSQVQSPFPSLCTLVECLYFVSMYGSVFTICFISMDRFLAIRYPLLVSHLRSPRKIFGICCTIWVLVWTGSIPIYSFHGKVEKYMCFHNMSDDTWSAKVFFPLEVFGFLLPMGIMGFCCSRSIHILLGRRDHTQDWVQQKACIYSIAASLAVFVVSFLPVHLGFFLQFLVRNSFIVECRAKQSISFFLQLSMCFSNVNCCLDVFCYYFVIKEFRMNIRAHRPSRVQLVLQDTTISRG

Q: With `CCOc1ccc(N(CC(=O)Nc2ccc(C)c(F)c2)C2=NC3CS(=O)(=O)CC3S2)cc1` (stereo unspecified) as the compound, how does the inhibition read?
A: 2.9% (inactive)

Q: Which inhibition does the source give for `O=C(O)Cc1cc(I)c(Oc2ccc(O)c(I)c2)c(I)c1` here?
A: 6.9% (inactive)

Q: With `Cc1cc2c(cc1S(=O)(=O)Nc1ccc(F)cc1)n(C)c(=O)c(=O)n2C` as the compound, how does the inhibition read?
A: 9.6% (inactive)

Q: With `COc1ccc2c(c1)NC(c1cc(Cl)cc(Cl)c1O)c1cccn1-2` (stereo unspecified) as the compound, how does the inhibition read?
A: 3.9% (inactive)

Q: With `Cc1ccc2c(c1)C1(C(=O)N2C)N2CC3(C)CN1CC(C)(C2)C3=O` (stereo unspecified) as the compound, how does the inhibition read?
A: -15.5% (inactive)

Q: For `COc1ccc(C)cc1Nc1n[n+](-c2ccccc2)c(-c2ccc(SC)cc2)s1`, which inhibition is on record?
A: 4.4% (inactive)

Q: For `O=C(Nc1ccccc1)c1ccccc1NC(=O)C1CCCCC1`, which inhibition is on record?
A: -8.2% (inactive)

Q: How did the inhibition turn out when `Cc1csc(NC(=O)CCC(=O)N(CC(=O)NC2CCCCC2)c2ccccc2)n1` was run?
A: 7.7% (inactive)

Q: For `C[C@H](NC(=O)c1nc[nH]c1C(=O)NCc1ccc(CNC(=O)OC(C)(C)C)cc1)C(=O)OC(C)(C)C`, which inhibition is on record?
A: 18.1% (inactive)

Q: With `Clc1cccc(-c2cc3nc4c(c(N5CCNCC5)n3n2)CCCC4)c1` as the compound, how does the inhibition read?
A: 90.4% (active)

Q: For `CCOc1ccc(OCc2ccc(C(=O)N3CCCCC3)o2)cc1`, which inhibition is on record?
A: 18.5% (inactive)

Q: `C[C@@H]1C[C@@H]2OC(=O)[C@]3(C)[C@H]2[C@@H](OC3(C)O)[C@]2(C)C(=O)C=C[C@H]12` (stereo partly specified) was tested. Which inhibition did it give?
A: 6.3% (inactive)

Q: `C=CCn1c(CCc2ccccc2)nnc1SCC(N)=O` was tested. Which inhibition did it give?
A: 1.8% (inactive)

Q: With `O=C(CC12CC3CC(CC(C3)C1)C2)NC(Cc1ccccc1)C(=O)O` (stereo unspecified) as the compound, how does the inhibition read?
A: 10.7% (inactive)

Q: With `Cc1cccc(C)c1NC(=O)CN(C)CC(=O)Nc1cc(Cl)ccc1C#N` as the compound, how does the inhibition read?
A: 6.8% (inactive)

Q: With `CC(=O)Nc1ccc(C2(c3ccc(NC(C)=O)cc3)C(=O)Nc3ccccc32)cc1` as the compound, how does the inhibition read?
A: 10.2% (inactive)

Q: For `Cc1cc(NC(=O)NC2CCCN2S(=O)(=O)c2ccc(Cl)cc2)no1` (stereo unspecified), which inhibition is on record?
A: 8.3% (inactive)

Q: How did the inhibition turn out when `CN(C)c1ccc(C2(c3ccc(N(C)C)cc3)OC(=O)c3cc(N)ccc32)cc1` was run?
A: 6.1% (inactive)

Q: For `O=C(NC(=S)Nc1ccc(Cl)c(C(=O)O)c1)c1cccc(COc2ccccc2)c1`, which inhibition is on record?
A: 3.5% (inactive)

Q: How did the inhibition turn out when `Cc1noc(C)c1CN(C(=S)NC1CC1)c1ccccc1` was run?
A: 4.1% (inactive)

Q: Which inhibition does the source give for `COC(=O)c1cc2c(=O)n3cccc(C)c3nc2n(Cc2cccnc2)c1=N` here?
A: -5.2% (inactive)

Q: `COCCCNC(=O)CCc1ccccc1` was tested. Which inhibition did it give?
A: -1.2% (inactive)

Q: `CC(C)c1ccc(CN2C(=O)NC3(CCCCCC3)C2=O)cc1` was tested. Which inhibition did it give?
A: 4.2% (inactive)

Q: For `CN(NC(=O)CN1C(=O)c2ccccc2C1=O)C1=NS(=O)(=O)c2ccccc21`, which inhibition is on record?
A: -1.6% (inactive)

Q: How did the inhibition turn out when `COc1ccccc1CNC(=O)CSc1nc2ccccc2c(=O)n1CCCN1CCOCC1` was run?
A: 1.4% (inactive)

Q: How did the inhibition turn out when `Cc1cc2c3c(c1)C1(SCC(=O)N1c1ccc(F)cc1)C(=O)N3C(C)(C)CC2C` (stereo unspecified) was run?
A: 26.5% (inactive)
